The record followed here is PubChem BioAssay AID652017 (The Scripps Research Institute Molecular Screening Center, 2013).

Among all 370,000 compounds or so, about 3,800 (1%) were called active. Cut-off read from the data, not from the text of the source: active = activation above about 7.8%; inactive = the rest. Shown is part of a subset that was picked to be rich in actives.

This assay can be described thus: SMARCA2 (BRM) function activators, primary screen, cell-based, luminescence, high throughput (AID 652017).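 Note: 0% = vehicle wells and 100% = reference activator wells.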 To be noted: MG213 cells, MMTV-luciferase reporter, dexamethasone, overnight; at 9.1 µM; hits give high values.
Regarding `Cc1ccc(Cl)cc1NC(=O)C1CCN(S(C)(=O)=O)CC1`, the activation is -0.58% (inactive). Take `O=C(NCCc1c[nH]c2ccccc12)OCc1cn(-c2c(F)cccc2F)nn1`: the activation is -1.59% (inactive).

On to `COc1ccccc1OCC(=O)O/N=C(\N)c1ccccn1`, for which the activation is 8.43% (active).

As for `O=C(CCS(=O)(=O)c1ccccc1)Nc1ccc(Cl)c(Cl)c1`, the activation was 1.57% (inactive). Take `O=S1(=O)c2c(cccc2N2CCCCC2)O[C@H](COCc2ccccc2)CN1C1CC1`: the activation is -5.02% (inactive). `O=C(CNS(=O)(=O)c1ccccc1F)N1CCN(c2ccccn2)CC1`: the activation was -3.89% (inactive). For the compound `CSc1ccc(/C=C/C(=O)NC23CC4CC(CC(C4)C2)C3)cc1`, the activation was 1.32% (inactive). Next, `CCN(CC)CCNC(=O)c1sc2ncn(CC(=O)Nc3ccc(C)c(Cl)c3)c(=O)c2c1C`: 7.84% (active); `Cc1ccc(CSc2nnc(SCC(=O)NN=Cc3cc(Br)ccc3F)s2)cc1`: -6.75% (inactive); `Cc1cc(Br)ccc1NC(=O)CCCOc1cc(=O)n(C)c2ccccc12`: -2.55% (inactive).

For `CC1(C(=O)NCc2ccccc2)CSCC(=O)N1CCCN1CCOCC1` (configuration not stated), the activation is -6.77% (inactive).

On to `O=C(Nc1ccc(F)cc1)c1cc2c(s1)CCCC2`, for which the activation is 10.2% (active). As to `O=S(=O)(Cc1nnnn1-c1ccccc1)c1ccccc1`, the activation is 3.47% (inactive). With `CN(C)Cc1cn(-c2ccc(-c3noc4c3C(=O)N(CC(=O)N3CCOCC3)CC4)cc2)nn1`, the activation was -2.05% (inactive). Consider `O=C(CNC(=O)c1cc2c(s1)CCC2)Nc1ccccc1Br`, for which the activation was 3.62% (inactive). `Cc1ccc(-n2c(COc3ccccc3)nnc2SCC(=O)Nc2ccc3c(c2)OCCO3)cc1`: the activation was -5.34% (inactive). Consider `CC(=O)Nc1nc2ncccn2c1-c1ccc(C(F)(F)F)cc1`, for which the activation is -1.69% (inactive).

Turning to `COC(C(=O)Nc1ccc(S(=O)(=O)Nc2ccc(C)c(C)c2)cc1)c1ccccc1` (configuration not stated), the activation was -2.54% (inactive). With `CN(C(N)=NC(=O)/C=C/c1ccccc1)C(C#Cc1ccccc1)Cc1ccccc1` (configuration not stated), the activation is -4.38% (inactive). As to `CC(C)c1ccc(S(=O)(=O)NC2CCCC2)cc1`, the activation was -1.52% (inactive). With `CCOc1ccc(-n2c(SCC(=O)Nc3cc(C)c(NC(=O)c4ccccc4)cc3OC)nnc2-c2cccc(Cl)c2)cc1`, the activation was -5.83% (inactive). In the case of `Cc1nnc(NC(=O)Cn2c(=O)sc3ccccc32)s1`, the activation is 8.41% (active). For the compound `COc1ccc(C(=O)Nc2ccnn2C2CCN(Cc3ccncc3)CC2)cc1`, the activation is -1.75% (inactive).

In the case of `COc1ccc(-n2c(COc3ccccc3)nnc2SCC(=O)Nc2ccc3c(c2)OCO3)cc1`, the activation is -4.96% (inactive).

As for `C=CCN1C(=O)[C@@H](CC(=O)NCCCOCCCC)[C@]2(C(=O)OCC)CCCCC/C=C/12`, the activation is -1.57% (inactive).

Turning to `Cc1c(C(=O)NCCCc2ccccc2)cccc1[N+](=O)[O-]`, the activation is 8.08% (active).

For the compound `O=C(OCC(=O)c1cccs1)c1ccc([N+](=O)[O-])o1`, the activation is -0.97% (inactive). As for `COC(=O)c1sc(-c2ccc(C(C)(C)C)cc2)cc1NC(=O)/C=C/C(=O)O`, the activation was 9.14% (active). On to `CCN1CCC(=NNC(=O)c2ccc(C)c([N+](=O)[O-])c2)CC1`, for which the activation is -0.87% (inactive).

On to `COc1ccc(OC)c2c(N)c(C#N)c(C(F)(F)C(F)(F)F)nc12`, for which the activation is 1.9% (inactive). For the compound `CCOC(=O)c1cnc2sccn2c1=O`, the activation is -1.74% (inactive). Next, `Cc1ccc(C2=C/C(=C\c3cccnc3)C(=O)O2)cc1`: 5.23% (inactive).

Consider `NS(=O)(=O)c1ccccc1NC(=O)c1c(O)c2ccccc2[nH]c1=O`, for which the activation is 9.94% (active). Regarding `O=C(OC12CCCN(C1)/C(=C/c1cccnc1)C2)C1CCCC1` (configuration not stated), the activation is -1.64% (inactive).

Turning to `O=C(Nc1ccc(OC(F)(F)F)cc1)c1ccc2c(c1)no[n+]2[O-]`, the activation is -7.81% (inactive). `CCOC(=O)N1CCN(C(=O)C[C@@H]2C(=O)N(CCc3ccc(Cl)cc3)C3=CCCC[C@]32C(=O)OCC)CC1`: the activation was -1.86% (inactive).

Take `CN(CCc1ccccc1)C(=O)Cn1nc(-c2ccccc2)ccc1=O`: the activation was -2.33% (inactive). As for `C=CCC(NCCCO)c1cccc(OC)c1OC` (configuration not stated), the activation is 2.11% (inactive). On to `CCC(=O)Nc1ccc2c(c1)C(=O)N(C)[C@H]1CC[C@H](CC(=O)NCCOC)O[C@@H]1CO2`, for which the activation was -1.86% (inactive). In the case of `Cc1ccc(-n2c(SCC(=O)Nc3cccc4ccccc34)nnc2-c2ccccn2)cc1`, the activation is -2.65% (inactive).

As to `CCOC(=O)[C@]12CCCC3=C1N(CCC3)C(=O)[C@@H](CC(=O)N1CCSCC1)C2`, the activation is -1.03% (inactive).

`COc1cccc(NS(=O)(=O)c2ccc(-c3coc(C)n3)cc2)c1`: the activation is -3.45% (inactive). `Cc1ccc(Nc2cc(C)nc3c(C)ccc([N+](=O)[O-])c23)cc1`: the activation was -1.39% (inactive). Regarding `O=C(O)c1cccc(N=NN2CCCCCC2)c1`, the activation is 17.7% (active). `CC(C)(C)N1CC(c2nc3ccccc3n2Cc2ccc(F)cc2)CC1=O` (configuration not stated): the activation is 4.59% (inactive). As for `CCCCNc1ccc(C(=O)Nc2cccc(C)n2)cc1[N+](=O)[O-]`, the activation is -1.63% (inactive).

In the case of `Clc1ccc(Nc2ccc3ccccc3n2)cc1`, the activation is 5.05% (inactive).

`S=C(NCCCc1cnc[nH]1)NCCCN(Cc1ccc(Cl)c(Cl)c1)c1ccc(Br)cn1`: the activation was -3.8% (inactive).

Take `COc1ccccc1Cc1c(-c2ccc(Cl)cc2)nc2ccc(Cl)cn12`: the activation was 4.42% (inactive). For `CC1CC(C)CN(CCC(=O)Nc2ccc3c(c2)CCC3)C1` (configuration not stated), the activation is -0.27% (inactive). To `CSc1ccc(CNCCN2CCOCC2)cc1` belongs -0.08% (inactive); to `CN1C[C@]2(C=C3CCCCC3n3c(=O)n(-c4ccccc4)c(=O)n32)N=C1NC(=O)c1ccccc1` (some centres not stated), -3.36% (inactive); to `C=CS(=O)(=O)N(Cc1nnn(Cc2ccccc2)c1Br)[C@H](C(=O)OC)C(C)C`, 3.93% (inactive). As to `CC(OC(=O)c1cccnc1Cl)C(=O)NC1CCCCC1` (configuration not stated), the activation was -0.77% (inactive).

Regarding `CCCCOCCCNC(=O)C[C@H]1C[C@@]2(C(=O)OC)C(=C[C@H](COCc3ccccc3)O[C@@H]2C)N(Cc2cccc3ccccc23)C1=O`, the activation was -2.77% (inactive).

`CN(C)CCNC(=O)c1cccc(-c2cnc3c(NC=O)cc(-c4cccc(C(F)(F)F)c4)cn23)c1`: the activation was 21.3% (active). Turning to `O=C(Nc1ccc(NC(=O)c2cccs2)cn1)c1ccco1`, the activation was 9.66% (active).
